Measured values: PubChem BioAssay AID504545 (Broad Institute, 2011)
Potency and affinity values are given separately. Records with an inconclusive call do not appear. The source made the active and inactive calls. How the calls were made is not given here.

biological target: Cyclin-dependent kinase 5 activator 1 (Homo sapiens) + Cyclin-dependent kinase 5 (Homo sapiens) (UniProt Q15078+Q00535); test: blockade of human CDK5 activity – biochemical, cherry-picked samples, set 2, dose response (AID 504545); details: CDK5/p35 kinase activity, biochemical plate reader; series mostly up to 30 µM; activity change, negative = inhibition: at the top concentration
Sequence (Q00535 whole entry, looked up): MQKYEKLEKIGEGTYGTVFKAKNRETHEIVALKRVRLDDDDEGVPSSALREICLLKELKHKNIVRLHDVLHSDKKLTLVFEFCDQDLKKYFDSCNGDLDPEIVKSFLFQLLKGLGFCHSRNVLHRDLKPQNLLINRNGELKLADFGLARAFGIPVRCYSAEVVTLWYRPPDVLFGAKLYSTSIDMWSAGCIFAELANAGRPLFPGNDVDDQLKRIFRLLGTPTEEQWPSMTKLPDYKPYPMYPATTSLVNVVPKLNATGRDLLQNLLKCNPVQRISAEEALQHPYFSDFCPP
Sequence (Q15078 whole entry, looked up): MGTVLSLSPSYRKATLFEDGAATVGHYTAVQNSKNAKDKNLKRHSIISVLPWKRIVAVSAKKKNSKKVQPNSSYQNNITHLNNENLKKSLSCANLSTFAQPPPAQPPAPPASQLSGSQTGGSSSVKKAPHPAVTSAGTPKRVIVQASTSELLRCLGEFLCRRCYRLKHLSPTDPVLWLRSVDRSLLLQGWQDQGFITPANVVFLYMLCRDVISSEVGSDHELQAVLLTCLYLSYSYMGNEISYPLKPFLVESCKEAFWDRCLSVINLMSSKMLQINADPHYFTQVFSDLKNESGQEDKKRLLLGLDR

Activity change, negative = inhibition, inactive:
CC(C)n1cnc2c(N(C)c3cccc(Cl)c3)nc(N(CCO)CCO)nc21 3.33%
Nc1ncnc2c1ncn2C1OC(CO)C(O)C1O (stereo not drawn) -1.99%
O=C(c1ccc2c(c1)OCCO2)N1CCN(c2ccccn2)CC1 18.1%
O=C(O)c1ccc(N/N=C/c2ccc(C(F)(F)F)cc2)cc1 -7.66%
Cc1nc(Nc2ccccc2)sc1C(=O)c1ccccc1 -4.27%
CC(C)(C)c1ccc(C(=O)O/N=C(\N)c2ccccn2)cc1 11.4%
O=C(NNC(=O)c1ccccn1)c1ccc(OC(F)F)cc1 4.47%
CC(C)C[C@H](CO)Nc1nc(N(C)c2cccc(Cl)c2)c2ncn(C(C)C)c2n1 15.1%
O=C(NNC(=O)c1cccs1)c1ccccc1 -8.86%
O=C(c1ccc(F)cc1)c1cnc(Nc2ccccc2)s1 -8.57%
COc1ccc2nc(C)cc(Nc3ccc(C)cc3)c2c1 7.73%
CCNc1nc(Nc2ccc(C)c(Cl)c2)c2cnn(C)c2n1 10.2%
Cc1ccc(C(=O)O/N=C(\N)c2ccccn2)cc1C 12.2%
CC(C)n1cnc2c(NCc3ccc(S(N)(=O)=O)cc3)nc(NCc3ccc(S(N)(=O)=O)cc3)nc21 -18.7%
Clc1ccc(N/N=C/c2ccncc2)cc1Cl -9.21%
COc1ccc(Nc2nccc(-c3ccc([N+](=O)[O-])cc3)n2)cc1 -9.28%
Cc1ccc(Nc2nc(NCCO)nc3c2cnn3C)cc1Cl -6.44%
CC(C)=CCNc1ncnc2c1c(C#N)cn2C1OC(CO)C(O)C1O (stereo not drawn) -10.9%
C=CC(=O)Nc1ccc(Nc2ccnc(Nc3ccc(N4CCN(C)CC4)cc3)n2)cc1 14.6%
COc1cc(OC)c(C(=O)N2CCN(c3ccccn3)CC2)cc1OC 4.37%
Clc1cccc(Cl)c1/C=N/Nc1c(Cl)cncc1Cl -9.72%
O=[N+]([O-])c1ccc2c(c1)/C(=N\O)c1ccccc1-2 -11.8%
O=C(O)c1ccc(/C=N/Nc2ncc(C(F)(F)F)cc2Cl)cc1 -5.86%
COc1ccc(Nc2nc(N)c(C(=O)c3ccc(F)cc3)s2)cc1 -13.6%
CC(C)[C@H](CO)N(Cc1cccc(F)c1)c1nc(Nc2cccc(Cl)c2)c2ncn(C(C)C)c2n1 -8.3%
Oc1cccc(C=NNc2ccccn2)c1 7.41%
Clc1cnc(N/N=C/c2ccncc2)c(Cl)c1 -12.7%
CCN1C(=O)/C(=C2/Sc3ccc(OC)cc3N2C)SC1=Nc1cccc(O)c1 13%
